The entries come from a sample that favours hits as a whole.
C diff growth = blocks growth of Clostridium difficile | AID 1259249 | growth activity, negative = inhibition, % at 16 µg/mL (by protocol) | Clostridium difficile clinical isolate growth, OD600, 24 h; active compounds read low | 0.25% of 86,000 active;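 active = mean growth activity at or below -80% and every replicate also at or below -80%; inconclusive = mean at or below -80% but some replicate above -80%; inactive = mean growth activity above -80%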;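 note: 0% = DMSO wells and -100% = levofloxacin 16 µg/mL wells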
T cruzi growth-1 = blocks T. cruzi growth in NIH3T3 culture; 5.9% of 77,000 active; T. cruzi beta-gal in NIH3T3, GalScreen luminescence, 90 h; AID 624255; inhibition, % at 8.34 µM;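 active = mean inhibition above about 93%, with at least 55% of replicates each passing it, limit read from the data, passing the limit was not always enough; inconclusive = only one of those two conditions holds; inactive = neither condition holds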
T cruzi growth-2 = Trypanosoma cruzi proliferation inhibition; shares compounds with T cruzi growth-1; T. cruzi beta-gal in NIH3T3, GalScreen luminescence, 90 h; inhibition, % at 8.35 µM; 72% of 5,600 active; AID 651739;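 active = mean replicate inhibition above about 95% and at least 55% of replicates individually reaching it, limit read from the data; inconclusive = only one of the two criteria is met; inactive = neither criterion is met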
T cruzi growth-3 = blocks T. cruzi growth in NIH3T3 host cells; AID 651740; inhibition, % at 2.09 µM; T. cruzi beta-gal in NIH3T3, GalScreen luminescence, 90 h; shares compounds with T cruzi growth-1; 21% of 5,600 active;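 active = mean inhibition above about 95%, with at least 55% of replicates also reaching it, limit read from the data; inconclusive = meets just one of the two conditions; inactive = meets neither condition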;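 note: plate controls were neutral control median for no effect and positive control median for full effect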
3T3 cytotox = NIH/3T3 (mouse) viability loss | 14% of 5,600 active | AID 651742 | NIH/3T3 viability, CellTiter-Glo ATP luminescence, 90 h | shares compounds with T cruzi growth-1 | cytotoxicity (signal decrease), % at 8.35 µM;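 active = mean signal decrease across replicates above about 35% based on untreated-well scatter, with enough replicates individually passing, limit read from the data; inconclusive = no rule stated though some were filed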;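 note: 0% = median of neutral control wells and 100% = median of positive control wells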
NIH3T3 tox 2 = cytotoxicity in mouse NIH/3T3 fibroblasts; 56% of 5,600 active; NIH/3T3 viability, CellTiter-Glo ATP luminescence, 90 h; inhibition, % at 24.9 µM; shares compounds with T cruzi growth-1;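 active = mean loss of cell viability signal at or above a set limit, and enough replicates individually reaching it; inconclusive = meets only the mean limit or only the replicate share; inactive = meets neither condition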;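 note: 0% = median of neutral control wells and 100% = median of positive control wells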
The depositor's hits bear a star; ? = inconclusive; nt = no result shown.

SMILES	C diff growth	T cruzi growth-1	T cruzi growth-2	T cruzi growth-3	3T3 cytotox	NIH3T3 tox 2
O=C(NCC1CC1)[C@H]1[C@H](CO)[C@H]2Cn3c(ccc(-c4ccccc4F)c3=O)[C@@H]1N2Cc1ccncc1	-6	29	nt	nt	nt	nt
CO[C@@H]1CN(C)C(=O)c2cc(NC(=O)c3nc4ccccc4s3)ccc2OC[C@H](C)N(Cc2cncnc2)C[C@H]1C	nt	-11	nt	nt	nt	nt
O=C(Nc1ccc(C(F)(F)F)cc1)Nc1ccc2c(c1)[C@@H]1C[C@H](CC(=O)N3CCc4ccccc4C3)O[C@@H](CO)[C@@H]1O2	-1	153*	103*	114*	13	19
COc1ccc(-c2ccccc2[C@H]2[C@@H](C#N)N(C(=O)NC3CCCC3)[C@H]2CO)cc1	4	nt	nt	nt	nt	nt
Cc1cccc(S(=O)(=O)N2C[C@@H]3[C@H](c4ccccc42)[C@@H](CO)N3CC2CCCC2)c1	50	61	nt	nt	nt	nt
C[C@@H]1CCCCO[C@@H](CN(C)S(=O)(=O)c2ccccc2)[C@@H](C)CN([C@@H](C)CO)C(=O)c2cc(NS(=O)(=O)c3ccc(F)cc3)ccc2O1	-4	85	nt	nt	nt	nt
C/C=C/c1cnc2c(c1)C(=O)N([C@H](C)CO)C[C@H](C)[C@@H](CN(C)Cc1ccc(F)cc1)O2	0	46	nt	nt	nt	nt
CCCN(C)C[C@@H]1Oc2cc(C#Cc3ccc(F)cc3)ccc2S(=O)(=O)N([C@H](C)CO)C[C@@H]1C	11	14	nt	nt	nt	nt
CO[C@@H]1CN(C)C(=O)c2cc(NC(=O)c3nc4ccccc4s3)ccc2OC[C@@H](C)N(Cc2cncnc2)C[C@@H]1C	nt	15	nt	nt	nt	nt
COc1ccccc1NC(=O)N1CCCCN2[C@H](C1)[C@@H](c1ccc(-c3cccc(C#N)c3)cc1)[C@@H]2CO	6	43	nt	nt	nt	nt
C/C=C/c1cnc2c(c1)C(=O)N([C@H](C)CO)C[C@@H](C)[C@@H](CN(C)S(=O)(=O)c1ccccc1F)O2	0	nt	nt	nt	nt	nt
C[C@@H]1CN([C@@H](C)CO)C(=O)c2cc(NC(=O)Nc3ccc(C(F)(F)F)cc3)ccc2O[C@@H](C)CCCCO[C@@H]1CN(C)Cc1ccc(C(F)(F)F)cc1	3	95*	102*	105*	-4	-33
C[C@H](CO)N1C[C@H](C)[C@H](CN(C)C(=O)[C@H](Cc2ccccc2)N(C)C)OCc2ccccc2-c2c(n(C)c3ccccc23)C1=O	6	?	88	35	16	?
COc1ccccc1CNC(=O)C[C@@H]1C[C@@H]2c3cc(NC(=O)CC4CC4)ccc3O[C@@H]2[C@@H](CO)O1	0	16	nt	nt	nt	nt
O=C(C[C@@H]1CC[C@H]2[C@@H](COC[C@H](O)CN2Cc2ccccc2)O1)N[C@H]1CCN(Cc2ccccc2)C1	-7	64	nt	nt	nt	nt
C[C@@H]1CN([C@H](C)CO)C(=O)c2cc(NC(=O)c3ccccc3)ccc2O[C@@H](C)CCCCO[C@@H]1CN(C)Cc1ccc(C(F)(F)F)cc1	20	69	nt	nt	nt	nt
C[C@@H]1CCCCO[C@H](CN(C)C(=O)Nc2ccc(F)cc2)[C@H](C)CN([C@@H](C)CO)C(=O)c2cc(NC(=O)Nc3cccc4ccccc34)ccc2O1	-5	102*	110*	81	-20	-5
CCc1cnc(N2[C@@H](C#N)[C@@H](c3ccc(-c4cccc(F)c4)cc3)[C@@H]2CO)s1	15	108*	101*	106*	29	60*
C[C@@H]1CCCCO[C@@H](CN(C)C(=O)Nc2ccc(F)cc2)[C@H](C)CN([C@@H](C)CO)C(=O)c2cc(NC(=O)Nc3cccc4ccccc34)ccc2O1	-8	91	nt	nt	nt	nt
CC(C)NC(=O)N(C)C[C@H]1Oc2ccc(NC(=O)Nc3ccccc3)cc2C(=O)N([C@@H](C)CO)C[C@H]1C	-6	-25	nt	nt	nt	nt
COCC(=O)NC[C@@H]1N[C@@H](CO)[C@H]1c1ccc(C2=CCCC2)cc1	7	-1	nt	nt	nt	nt
CCCN1C[C@H](C)[C@H](OC)CN(C)C(=O)c2ccc(NS(=O)(=O)c3cn(C)cn3)cc2OC[C@@H]1C	nt	28	nt	nt	nt	nt
N#C[C@@H]1[C@@H](c2ccc(C3=CCCCC3)cc2)[C@@H](CO)N1C(=O)NC1CCCC1	-7	nt	nt	nt	nt	nt
COc1ccc(S(=O)(=O)N(C)C[C@H]2OCCCC[C@@H](C)Oc3ccc(NC(=O)Nc4c(C)noc4C)cc3C(=O)N([C@@H](C)CO)C[C@@H]2C)cc1	-2	-3	nt	nt	nt	nt
C[C@H]1CN([C@@H](C)CO)C(=O)c2cc(NS(=O)(=O)c3ccc(F)cc3)ccc2O[C@H]1CN(C)S(=O)(=O)c1ccc(Cl)cc1	-4	34	nt	nt	nt	nt
SMILES	C diff growth	T cruzi growth-1	T cruzi growth-2	T cruzi growth-3	3T3 cytotox	NIH3T3 tox 2
COc1ccc(-c2ccc([C@H]3[C@H](C#N)N(C(=O)C4CC4)[C@H]3CO)cc2)cc1	1	78	nt	nt	nt	nt
CC(C)CC#Cc1ccc2c(c1)O[C@H](CN(C)C(=O)Nc1ccccc1)[C@H](C)CN([C@@H](C)CO)S2(=O)=O	-1	107*	108*	?	21	81*
O=C(Nc1ccccc1)N[C@H]1CC[C@H](CCn2cc(C3(O)CCCC3)nn2)O[C@@H]1CO	2	38	nt	nt	nt	nt
Cc1ccccc1S(=O)(=O)N1CCCCN2[C@@H](CO)[C@H](c3ccc(-c4cncnc4)cc3)[C@@H]2C1	-1	117*	73	22	11	?
O=C(C1CC1)N1CC(=O)N2[C@H](CO)[C@H](c3ccc(C#Cc4cccc(F)c4)cc3)[C@@H]2C1	-11	nt	nt	nt	nt	nt
O=S(=O)(N[C@H]1CC[C@@H](CCn2cc(-c3cccnc3)nn2)O[C@H]1CO)c1ccc(Cl)cc1	1	-11	nt	nt	nt	nt
C[C@@H]1CN([C@@H](C)CO)C(=O)c2cc(N(C)C)ccc2O[C@@H]1CN(C)Cc1ccc(C(=O)Nc2ccccc2N)cc1	1	104*	-9	-8	5	-11
COc1cccc(CNC(=O)C[C@H]2CC[C@H](NC(=O)C3CCOCC3)[C@@H](CO)O2)c1	3	21	nt	nt	nt	nt
C[C@@H]1CN([C@H](C)CO)C(=O)c2cc(C3=CCCC3)cnc2O[C@@H]1CN(C)C(=O)Nc1ccc(C(F)(F)F)cc1	21	111*	107*	84	?	104*
C/C=C/c1ccc([C@H]2[C@H](CO)N(c3nc(CC)cs3)[C@H]2CNC(C)C)cc1	3	90	nt	nt	nt	nt
C[C@H](CO)N1C[C@H](C)[C@@H](CN(C)C(=O)Nc2ccccc2)Oc2c(NC(=O)c3ccc(-c4nccs4)cc3)cccc2C1=O	-2	-126	nt	nt	nt	nt
COc1ccc(CN(C)C[C@@H]2OCCCC[C@@H](C)Oc3ccc(NC(=O)Nc4ccc(C(F)(F)F)cc4)cc3C(=O)N([C@H](C)CO)C[C@@H]2C)cc1	0	?	97*	108*	7	29*
COc1ccc(NC(=O)Nc2ccc3c(c2)[C@@H]2C[C@H](CC(=O)NCCc4ccccc4)O[C@H](CO)[C@@H]2O3)cc1	1	159*	105*	101*	-28	-7
O=C(C[C@@H]1C[C@H]2c3cc(NC(=O)C4CCC4)ccc3O[C@H]2[C@@H](CO)O1)NC1CCCC1	-6	9	nt	nt	nt	nt
O=C(C[C@@H]1C[C@H]2c3cc(NS(=O)(=O)c4ccccc4)ccc3O[C@H]2[C@H](CO)O1)N1CCCCC1	-2	104*	59	36	24	40*

Source: PubChem BioAssay
